A short description of assay [1]: compounds binding Alexa647 anti-His antibody – biochemical, small-molecule microarray, 635 nm fluorescence, artefact control for SMM control protein annotation, primary screen (AID 1128).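 Note: score merges feature fluorescence with signal-to-noise for each printed compound spot.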 As to conditions: higher = more signal.
For assay [2], the system named is Human papillomavirus type 1a E7 protein (residues 1-88). In words: HPV1a E7 small-molecule binders, primary screen, biochemical, small-molecule microarray, residues 1-88, 635 nm (AID 1129). The following applies: small-molecule microarray binding, fluorescence 635 nm; higher = more signal.
The target of assay [3] is Focal adhesion kinase 1 (Homo sapiens) (UniProt Q05397). In words: PTK2 protein binding on printed compound slides – biochemical, small-molecule microarray, 635/667 nm fluorescence, BSA, DTT, primary screen (AID 1130).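 Note: composite of spot emission at 667 nm and signal to noise over triplicate slides.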 As to conditions: 635 nm fluorescence, higher = more signal.
Sequence of Focal adhesion kinase 1 (Homo sapiens) (Q05397 whole entry, looked up): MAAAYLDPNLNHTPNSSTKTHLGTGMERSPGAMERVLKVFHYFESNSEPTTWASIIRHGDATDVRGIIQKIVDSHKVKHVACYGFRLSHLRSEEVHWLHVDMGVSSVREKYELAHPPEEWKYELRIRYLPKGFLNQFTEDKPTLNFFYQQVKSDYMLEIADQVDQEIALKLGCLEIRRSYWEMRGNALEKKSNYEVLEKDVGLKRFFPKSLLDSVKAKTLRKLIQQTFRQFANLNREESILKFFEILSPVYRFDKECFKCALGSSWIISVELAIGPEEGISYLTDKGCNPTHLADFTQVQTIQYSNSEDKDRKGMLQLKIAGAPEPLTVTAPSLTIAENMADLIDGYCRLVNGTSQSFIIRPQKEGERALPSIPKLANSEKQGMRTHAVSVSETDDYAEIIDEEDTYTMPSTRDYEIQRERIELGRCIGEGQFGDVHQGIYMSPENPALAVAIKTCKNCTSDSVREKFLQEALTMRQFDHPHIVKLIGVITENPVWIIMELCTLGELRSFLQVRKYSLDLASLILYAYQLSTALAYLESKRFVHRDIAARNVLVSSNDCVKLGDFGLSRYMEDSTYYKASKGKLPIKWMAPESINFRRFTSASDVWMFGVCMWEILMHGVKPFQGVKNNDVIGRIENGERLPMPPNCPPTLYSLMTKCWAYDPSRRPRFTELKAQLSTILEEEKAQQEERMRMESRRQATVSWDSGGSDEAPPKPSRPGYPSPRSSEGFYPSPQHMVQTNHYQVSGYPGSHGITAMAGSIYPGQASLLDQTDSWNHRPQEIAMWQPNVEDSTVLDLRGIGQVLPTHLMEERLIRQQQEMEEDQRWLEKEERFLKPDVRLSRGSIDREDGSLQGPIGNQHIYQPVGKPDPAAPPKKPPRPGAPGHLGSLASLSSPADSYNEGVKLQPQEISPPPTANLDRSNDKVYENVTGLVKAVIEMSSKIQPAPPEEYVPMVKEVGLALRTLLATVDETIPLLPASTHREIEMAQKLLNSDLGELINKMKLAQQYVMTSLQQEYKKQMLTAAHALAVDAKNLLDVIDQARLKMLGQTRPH
Assay [4] concerns Fibrinogen (Alexa647-labelled). Description: Alexa647-fibrinogen binding to printed small molecules – biochemical, small-molecule microarray, 635/667 nm fluorescence, artefact control for SMM control-protein annotation, profiling panel (AID 1131).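 Note: z-score merges 667 nm fluorescence with per-spot signal-to-noise over triplicate slides.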 The following applies: fibrinogen-A647 binding fluorescence, higher = more signal.
The target of assay [5] is Follistatin (Homo sapiens) (UniProt P19883). Description: FST protein binding to printed compounds – biochemical, small-molecule microarray, 635/667 nm fluorescence, primary screen (AID 1132). As to conditions: 635 nm fluorescence, higher = more signal.
Sequence of Follistatin (Homo sapiens) (P19883 whole entry, looked up): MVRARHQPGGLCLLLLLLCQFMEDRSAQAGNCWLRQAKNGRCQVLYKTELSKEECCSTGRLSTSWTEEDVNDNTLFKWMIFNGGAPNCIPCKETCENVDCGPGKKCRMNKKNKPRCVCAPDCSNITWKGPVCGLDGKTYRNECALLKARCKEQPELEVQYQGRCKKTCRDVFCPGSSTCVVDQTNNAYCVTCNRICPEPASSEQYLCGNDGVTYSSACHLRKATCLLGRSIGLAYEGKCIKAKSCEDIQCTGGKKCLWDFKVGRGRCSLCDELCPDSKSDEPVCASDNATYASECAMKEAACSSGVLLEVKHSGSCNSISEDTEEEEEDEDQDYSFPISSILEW
Assay [6] addresses Fibroblast growth factor 2 (Homo sapiens) (UniProt P09038). In words: basic fibroblast growth factor binding to printed compounds – biochemical, small-molecule microarray, 635/667 nm fluorescence, primary screen (AID 1133). The following applies: FGF2, fluorescence 635/667, higher = more signal.
Assay [7] in a line: JC-1 mitochondrial potential readout, lung cancer cells – cell-based, A549, JC-1 fluorescence, basal, 24 h, 100 nL, profiling panel (AID 1138).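 Note: A549 lung adenocarcinoma cells under basal conditions with no added stimulus; test concentration not given here.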 As to conditions: higher = more signal.
Another assay relates to Lefty1. In words: Lefty1 protein binding to printed compounds – biochemical, small-molecule microarray, 635/667 nm fluorescence, primary screen (AID 1139). As to conditions: fluorescence 635/667, higher = more signal.
The subject of assay [8] is wheat germ agglutinin (Triticum aestivum), Alexa647-labelled. Description: Alexa647-WGA lectin binding to printed small molecules – biochemical, small-molecule microarray, 635/667 nm fluorescence, artefact control for SMM control-protein annotation, profiling panel (AID 1140).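 Note: score merges 667 nm feature emission with signal to noise over triplicate slides.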 As to conditions: WGA-A647 binding, 635 nm fluorescence, higher = more signal.
Assay [9] deals with Luciferin 4-monooxygenase (Photinus pyralis) (UniProt P08659). Description: inhibition of purified Photinus pyralis luciferase – biochemical, luminescence, purified enzyme, 2006 set, primary screen (AID 1141).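 Note: cell-free assay with purified firefly luciferase at 100 ng per well in PBS; test concentration not given here.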 As to conditions: purified firefly luciferase, SteadyGlo luminescence, 30 min; higher = more signal, called active from +8 up or from −8 down.
Sequence of Luciferin 4-monooxygenase (Photinus pyralis) (P08659 whole entry, looked up): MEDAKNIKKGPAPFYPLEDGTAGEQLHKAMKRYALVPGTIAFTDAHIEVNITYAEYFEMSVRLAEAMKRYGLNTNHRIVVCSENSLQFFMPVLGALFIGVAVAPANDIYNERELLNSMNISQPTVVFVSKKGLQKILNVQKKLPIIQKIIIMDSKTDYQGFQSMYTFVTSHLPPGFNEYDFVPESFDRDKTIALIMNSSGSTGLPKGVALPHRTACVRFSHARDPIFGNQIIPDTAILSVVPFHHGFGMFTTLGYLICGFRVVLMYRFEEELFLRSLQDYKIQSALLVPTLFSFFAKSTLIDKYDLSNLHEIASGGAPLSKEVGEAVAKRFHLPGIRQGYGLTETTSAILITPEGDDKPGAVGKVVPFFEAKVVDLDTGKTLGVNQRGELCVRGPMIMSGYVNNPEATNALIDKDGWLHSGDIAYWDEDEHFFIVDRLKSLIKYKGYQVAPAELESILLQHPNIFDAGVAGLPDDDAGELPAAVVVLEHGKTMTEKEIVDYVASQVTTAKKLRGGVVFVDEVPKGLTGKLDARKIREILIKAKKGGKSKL
For assay [10], the system named is Wnt5a (protein binding on small-molecule microarray). Description: small molecules binding Wnt5a protein – biophysical, small-molecule microarray, 635/667 nm fluorescence, primary screen (AID 1142).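 Note: fluorescence read at 667 nm with signal to noise per printed feature.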 The following applies: 635 nm fluorescence, higher = more signal.
A short description of assay [11]: ATP-based viability of Huh7 replicon cells – cell-based, CellTiter-Glo luminescence, basal, 48 h, cytotoxicity control for HCV replication inhibitor project, primary screen (AID 1143).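 Note: Huh7 hepatoma cells carrying a hepatitis C replication reporter with no stimulus; test concentration not given here.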 As to conditions: higher = more signal, called active from +8 up or from −8 down.
Assay [12] can be described thus: Pseudomonas biofilm growth suppression – PAO1 strain, BacTiter-Glo luminescence, LB-PBS, primary screen (AID 1144). The following applies: P. aeruginosa PAO1 biofilm, 12 h, higher = more signal.
A short description of assay [13]: basal CRE-LacZ reporter activity in PC12 – cell-based, unstimulated, primary screen (AID 1145). As to conditions: no forskolin, luminescence, 4.5 h, higher = more signal, called active from +8 up or from −8 down.
Assay [14] is described as follows: forskolin-driven CRE-LacZ activity in PC12 – cell-based, CRE-LacZ reporter, forskolin-stimulated, primary screen (AID 1146).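 Note: PC12 cells with 6xCRE LacZ reporter stimulated by forskolin 10 µM; beta-galactosidase reporter signal reflecting CREB driven transcription.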 As to conditions: luminescence, 4.5 h, higher = more signal, called active from +8 up or from −8 down.
Assay [15] deals with Streptavidin (Streptomyces avidinii) (UniProt P22629). In words: compounds binding control protein streptavidin – biophysical, small-molecule microarray, 635/667 nm fluorescence, artefact control for SMM compound annotation, primary screen (AID 1147).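 Note: signal reflects streptavidin binding to arrayed compounds as a control protein.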 As to conditions: higher = more signal.
Sequence of Streptavidin (Streptomyces avidinii) (P22629 whole entry, looked up): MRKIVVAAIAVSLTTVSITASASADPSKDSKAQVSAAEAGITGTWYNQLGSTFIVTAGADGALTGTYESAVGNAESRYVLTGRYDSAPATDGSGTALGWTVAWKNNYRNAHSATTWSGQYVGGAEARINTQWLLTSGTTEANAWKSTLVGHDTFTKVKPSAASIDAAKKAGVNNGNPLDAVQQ
Assay [16] is described as follows: probe aInhba binding on compound microarray – biochemical, small-molecule microarray, 635/667 nm fluorescence, primary screen (AID 1148).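 Note: score merges 667nm spot fluorescence with signal-to-noise for antibody binding to printed compounds.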 As to conditions: higher = more signal.
In assay [17] the target is Torsin-1A (Homo sapiens) (UniProt O14656). In words: TOR1A wild-type binding on microarray – cell lysate, small-molecule microarray, lysate, 635/667 nm, primary screen (AID 1149). As to conditions: COS7 hTOR1A-WT lysate, 635 nm fluorescence, higher = more signal.
Sequence of Torsin-1A (Homo sapiens) (O14656 whole entry, looked up): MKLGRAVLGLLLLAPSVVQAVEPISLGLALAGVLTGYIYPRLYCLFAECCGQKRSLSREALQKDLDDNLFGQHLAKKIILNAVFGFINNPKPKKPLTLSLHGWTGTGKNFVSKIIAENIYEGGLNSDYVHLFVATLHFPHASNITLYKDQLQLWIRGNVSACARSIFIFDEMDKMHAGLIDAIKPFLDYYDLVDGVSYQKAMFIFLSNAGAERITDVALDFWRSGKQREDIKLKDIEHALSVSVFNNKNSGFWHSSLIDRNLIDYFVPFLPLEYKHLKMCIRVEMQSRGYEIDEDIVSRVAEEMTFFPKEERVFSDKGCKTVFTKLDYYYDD
Assay [18] shares this target. Description: torsin A mutant lysate binding on microarrays – cell lysate, small-molecule microarray, COS7 lysate, 635/667 nm fluorescence, primary screen (AID 1150).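 Note: score pools 667 nm emission and signal to noise measuring lysate protein binding.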 The following applies: COS7 hTOR1A mutant lysate, 635 nm fluorescence, higher = more signal.
Assay [19] has as its system Sonic hedgehog protein (Shh). In words: Sonic hedgehog microarray binding compounds – biochemical, small-molecule microarray, 635/667 nm fluorescence, primary screen (AID 1151).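 Note: Shh protein binding to compounds spotted on small-molecule microarray slides; score combines spot fluorescence intensity with signal-to-noise across triplicate slides.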 As to conditions: 635 nm fluorescence, higher = more signal.

Active and inactive are the calls of the source. Unless noted, the rule behind the calls is not given here.

Here are results for five molecules from PubChem BioAssay.

Sequence of Fibroblast growth factor 2 (Homo sapiens) (P09038 whole entry, looked up): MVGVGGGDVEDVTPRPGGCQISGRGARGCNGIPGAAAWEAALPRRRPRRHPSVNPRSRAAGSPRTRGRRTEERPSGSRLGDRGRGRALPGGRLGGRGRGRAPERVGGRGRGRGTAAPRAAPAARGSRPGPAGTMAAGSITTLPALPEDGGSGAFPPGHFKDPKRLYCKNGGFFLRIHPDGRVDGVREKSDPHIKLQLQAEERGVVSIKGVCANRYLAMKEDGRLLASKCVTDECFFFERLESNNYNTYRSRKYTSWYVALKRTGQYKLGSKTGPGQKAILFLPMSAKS

Consider `C=C(COC)/C(=C/C[C@@H](OC(=O)c1ccncc1)c1ccc(OCCO)cc1)c1cnc2ccccc2c1`, for which the composite z-score in [1] is 0.866; in [2], 1.13; in [3], 0.0089; in assay [4] it was 0.94; in [5] it was 1.46; in [6], 1.74. Moreover, the composite z-score in the assay with Lefty1 was 1.49; in [8], 0.798; in assay [10], 0.884; in assay [15], 2.13; in [16] it was 0.0419; with Torsin-1A (Homo sapiens) [17], 0.77. In addition, the results for the composite z-score (with Torsin-1A (Homo sapiens) [18]; in assay [19]) were 0.327 and 2.09, respectively. Also, the z-score is 0.703 in assay [7]; -2.4 (inactive) in [9]; -3.25 (inactive) in [11]; -1.28 (inactive) in assay [12]; 7.95 (inactive) in [13]; 0.34 (inactive) in [14].

As for `C[C@@H](OCc1ccccc1)C1NC(=O)[C@@]23C(=O)N[C@@H](Cc4ccccc4)C2[C@H](C)[C@@]2(C)O[C@H]2C3/C=C/C/C=C\CNC(=O)CNC1=O` (stereo not given in full), the composite z-score was 0.413 in [1]; -0.668 in [2]; 0.193 in [3]; -2.57 in assay [4]; -0.237 in assay [5]; -0.113 in assay [6]. Besides, the composite z-score in the assay on Lefty1 is -0.339; in assay [8], -1.08; in assay [10], -0.556; in [15], -0.918; in assay [16], -0.105; in the assay with Torsin-1A (Homo sapiens) [17], 0.333. The composite z-score in the assay with Torsin-1A (Homo sapiens) [18] is -0.104; in assay [19] it was 1.24. For the same molecule, the z-score in assay [7] was -0.777; in assay [9], 0.196 (inactive); in [11], -2.16 (inactive); in [12], -0.295 (inactive); in assay [13] it was -0.962 (inactive); in [14], -0.88 (inactive).

For `NC(=O)NCC#Cc1ccc2c(c1)[C@]1(C(=O)N2)[C@H](C(=O)O)[C@H]2C(=O)O[C@H](c3ccccc3)[C@H](c3ccccc3)N2[C@@H]1c1ccccc1OCCO`, the composite z-score was 1.18 in assay [1]; 0.866 in assay [2]; 0.129 in assay [3]; 0.809 in [4]; 1.03 in assay [5]; 0.836 in [6]. Further, the composite z-score came to 1.2 with Lefty1; 1.16 in assay [8]; 0.697 in assay [10]; 1.1 in [15]; 0.374 in assay [16]; 0.712 with Torsin-1A (Homo sapiens) [17]. The composite z-score with Torsin-1A (Homo sapiens) [18] stood at 0.651; in [19], 1.41. Also, the z-score in [7] was 0.246; in [9], -4.72 (inactive); in assay [11], -1.95 (inactive); in assay [12], -1.26 (inactive); in assay [13], 0.0384 (inactive); in [14], 0.143 (inactive).

Consider `CC(C)N1CC=CC23O[C@@H]4C=CCCOC(=O)C4[C@H]2C(=O)N(CCO)[C@@H]3C1=O` (stereo not given in full), for which the composite z-score in assay [1] was -0.517; in [2], -1; in [3], -0.482; in [4], -0.288; in assay [5], -0.194; in assay [6] it was -0.205. Further, the composite z-score in the assay with Lefty1 was 0.0404; in assay [8], 0.459; in assay [10], -0.496; in assay [15], -0.516; in assay [16], -0.213; with Torsin-1A (Homo sapiens) [17], 0.862. In addition, the composite z-score in the assay with Torsin-1A (Homo sapiens) [18] is 0.875; in assay [19], -0.0837. Also, the z-score in [7] is -0.467; in assay [9] it was 0.697 (inactive); in [11], -0.102 (inactive); in assay [12] it was -2.21 (inactive); in assay [13], -1.99 (inactive); in [14] it was -0.665 (inactive).

On to `CN(C)CCCNC(=O)[C@@]1(c2ccc([N+](=O)[O-])cc2)CC(=O)N(CC23CC4CC(CC(C4)C2)C3)[C@@H]1c1ccc(CO)cc1`, for which the composite z-score was determined as 1.03 in assay [1]; 1.19 in [2]; 0.703 in [3]; 0.807 in assay [4]; 1.28 in assay [5]; 0.844 in assay [6]. The composite z-score in the assay with Lefty1 was 0.99; in [8] it was 0.955; in [10], 0.461; in assay [15] it was 2.03; in [16], 0.641; with Torsin-1A (Homo sapiens) [17], -0.183. The values for the composite z-score (with Torsin-1A (Homo sapiens) [18]; in assay [19]) were 0.0626 and 0.989, respectively. Moreover, the z-score in assay [7] was 0.742; in [9], 0.292 (inactive); in assay [11] it was -5.82 (inactive); in assay [12], -0.262 (inactive); in [13], -0.295 (inactive); in assay [14], -0.741 (inactive).
